Rows were chosen to be rich in hits. Some 2% of all compounds tested hit in one or more screens of this group.
VLA-4 inh – inhibition in a human VLA-4 binding assay; P13612; VLA-4 expressing cells, ligand binding flow cytometry; inhibition, % (about 7 µM as worked out from the volumes in the protocol); hit rate 0.2% among 330,000; AID 2557; in the data active = inhibition above about 50%
Granule exo inh – lytic granule exocytosis inhibition. TALL-104 LAMP-1 surface exposure, flow cytometry; cells stimulated with thapsigargin and PMA. inhibition, % at 10 µM. hit rate 0.66% among 360,000. AID 651702;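 active = inhibition above about 55%, limit read from the data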
ABCB6 inh MLPCN – human ABCB6 transporter inhibition; Q9NP58; K562-ABCB6 porphyrin accumulation, flow cytometry, 1 h; hits give low values; fluorescence ratio to DMSO, % at 10 µM; hit rate 0.19% among 360,000; AID 602162;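 active = fluorescence ratio to DMSO below 75%, the collection mean minus 3 SD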;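 also: signal is porphyrin accumulated inside mitochondria; lower ratio means ABCB6 inhibition with less porphyrin fluorescence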
NR1D1 modulator – modulators of human Rev-erb alpha DNA binding. hit rate 0.79% among 370,000. Rev-erbα–FITC-DNA binding, fluorescence polarization, 90 min. activity, % at 10 µM. P20393;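 active = activity above about 14%, limit read from the data; passing the limit was not always enough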
PG9 Ab binder – small molecules binding HIV-1 gp120 antibody PG9. TR-FRET gp120-PG9 antibody binding. inhibition, % at 6.7 µM. hit rate 0.43% among 360,000. AID 624416; in the data active = inhibition above about 8.5%
PG9 bind confirm – confirmation of small molecules binding HIV-1 gp120 antibody PG9; TR-FRET PG9 antibody binding, biochemical; shares compounds with PG9 Ab binder; AID 651571; hit rate 90% among 1,500; inhibition, % at 6.7 µM; in the data active = inhibition above about 9%
PGV04 counter – binds control antibody PGV04 in PG9 binder counter-screen; shares compounds with PG9 Ab binder; TR-FRET PGV04 antibody-gp120 binding, biochemical; inhibition, % at 6.7 µM; hit rate 95% among 1,500; AID 651604; in the data active = inhibition above about 9.5%
Rev-erbA confirm – Rev-erb alpha (human) modulation, hit confirmation. shares compounds with NR1D1 modulator. Rev-erb alpha FITC-DNA binding, fluorescence polarization, 90 min. activation, % at 25 µM. hit rate 61% among 3,000. AID 1259319;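 active = activation at or above a set limit, or at least 3 SD above the negative control mean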
RORg DNA counter – affects RORgamma DNA binding in a Rev-erb alpha counter-screen; IC50, µM; purified RORgamma protein-FITC-DNA binding, fluorescence polarization; shares compounds with NR1D1 modulator; AID 1259320; hit rate 8% among 910;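 active = Compounds whose fitted half-maximal concentration for disrupting protein-DNA binding is below 10 micromolar; the record names Rev-erb in its text, so the target is in doubt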
Of the large screens only hits and unclear results are named; the others gave an inactive call (follow-up assays come after a bar, where shown).

CCN(CC)C(=O)CC[C@H]1CC[C@]2(CCCN(Cc3cccc4ccccc34)C2)O1	none (no result: VLA-4 inh, Granule exo inh, ABCB6 inh MLPCN, PG9 Ab binder)
O=C(CSc1nc2ncc(Cl)cc2[nH]1)c1c[nH]c2ccccc12	NR1D1 modulator 23, PG9 Ab binder 35 | PG9 bind confirm 35 | PGV04 counter 51 | Rev-erbA confirm 23
O=C(CSc1nnc(SCc2cccc3ccccc23)s1)Nc1ccc(S(=O)(=O)Nc2nccs2)cc1	none (no result: VLA-4 inh, Granule exo inh, ABCB6 inh MLPCN, PG9 Ab binder)
COc1cc(-c2cc(-c3ccccc3)nc(SCC(=O)O)c2C#N)cc(OC)c1OC	none
Cn1c(SCC(=O)Nc2ccccc2)nc2c([nH]c3ccccc32)c1=O	NR1D1 modulator 21, PG9 Ab binder 8.8 | PG9 bind confirm inactive | PGV04 counter 14 | Rev-erbA confirm 16
CCc1cc2cc3c(cc2nc1SCC(=O)Nc1cc(C)on1)OCO3	NR1D1 modulator 211, PG9 Ab binder 21 | PG9 bind confirm 46 | PGV04 counter 66 | Rev-erbA confirm 158 | RORg DNA counter inactive
Cc1cc2c(cc1S(=O)(=O)N1CCN(c3cccc(C(F)(F)F)c3)CC1)OCC(=O)N2	none
COc1cc(NC(=O)C2CCCN(S(=O)(=O)c3ccccc3[N+](=O)[O-])C2)cc(OC)c1 (configuration not stated)	none (no result: VLA-4 inh, Granule exo inh, ABCB6 inh MLPCN, PG9 Ab binder)
O=C(CSc1nc2ccc(Cl)cc2[nH]1)c1c[nH]c2ccccc12	none
CC(=O)c1ccc(Nc2ncnc3ccc(Br)cc23)cc1	NR1D1 modulator 121.5, PG9 Ab binder 10.8 (no result: VLA-4 inh) | PG9 bind confirm 20.2 | PGV04 counter 56.0 | Rev-erbA confirm 119.1 | RORg DNA counter inactive
COc1ccccc1NC(=O)c1sc2ncn(Cc3ccccc3C)c(=O)c2c1C	NR1D1 modulator 62, PG9 Ab binder 52 | PG9 bind confirm 55 | PGV04 counter 74 | Rev-erbA confirm 23
Cc1ccc(Sc2ccc(NC(=O)c3ccc(S(C)(=O)=O)cc3Cl)cc2)cc1	NR1D1 modulator 46.0, PG9 Ab binder 47.7 | PG9 bind confirm 41.1 | PGV04 counter 62.1 | Rev-erbA confirm 21.6
COc1ccc(-c2c(C)nc3c(-c4ccsc4)cnn3c2N)cc1	NR1D1 modulator 107.9, PG9 Ab binder 36.4 | PG9 bind confirm inactive | PGV04 counter 16.0 | Rev-erbA confirm 65.8 | RORg DNA counter inactive
CCO[C@@H]1OC(C(=O)NCc2ccccc2)=C[C@H](C)[C@H]1CCCO	none (no result: VLA-4 inh)
COc1ccc(-c2cc(-c3nnc(SCc4cccc5ccccc45)n3N)[nH]n2)cc1	none (no result: VLA-4 inh, Granule exo inh, ABCB6 inh MLPCN, PG9 Ab binder)
O=C(Nc1ccc(F)cc1)c1cc2cc(Cl)ccc2[nH]1	NR1D1 modulator 43, PG9 Ab binder 11 | PG9 bind confirm 13 | PGV04 counter 21 | Rev-erbA confirm inactive
COc1ccc(CNC(=O)CCCn2c(=S)[nH]c3cc4c(cc3c2=O)OCO4)cc1	NR1D1 modulator 56.4, PG9 Ab binder 25.9 | PG9 bind confirm 17.0 | PGV04 counter 20.8 | Rev-erbA confirm 35.9 | RORg DNA counter inactive
COC(=O)Cn1c(=NC(=O)c2ccc(OC)c(OC)c2)sc2cc(OC)ccc21	NR1D1 modulator 64.0, PG9 Ab binder 32.8 | PG9 bind confirm 60.7 | PGV04 counter 75.0 | Rev-erbA confirm 31.4 | RORg DNA counter inactive
Cc1cc2c(c(=O)o1)[C@@]1(C(=O)N(C)c3ccccc31)C1=C(CC(C)(C)OC1=O)O2	none (no result: VLA-4 inh, Granule exo inh, ABCB6 inh MLPCN)
O=C(NCc1ccccc1)c1ccc2nc(N3CCOCC3)sc2c1	none
CCCC(C(=O)NC1CCCC1)N(Cc1ccc(OC)cc1)C(=O)c1snc(C(N)=O)c1N (configuration not stated)	none
CCCCNC(=O)NCC1CCN(Cc2ccc(OC)cc2)CC1	none (no result: VLA-4 inh, Granule exo inh, ABCB6 inh MLPCN, PG9 Ab binder)
CCOC(=O)[C@@]12CCC3=C1N(CCC3)C(=O)[C@H](CC(=O)N1CCC(c3ccccc3)CC1)C2	none (no result: VLA-4 inh, Granule exo inh, ABCB6 inh MLPCN, PG9 Ab binder)
Nc1[nH]c(C(=O)c2ccccc2)c(-c2ccccn2)c1C(=O)c1c[nH]c2ccc(F)cc12	none (no result: VLA-4 inh, Granule exo inh, ABCB6 inh MLPCN)
COc1cc(OC)cc(C(C)c2ccc(C)cc2)c1 (configuration not stated)	none (no result: VLA-4 inh, Granule exo inh, ABCB6 inh MLPCN, PG9 Ab binder)
COc1ccc(-n2nc(C(=O)NCC(=O)Nc3ccc(F)cc3)c3ccccc3c2=O)cc1	NR1D1 modulator 39, PG9 Ab binder 11 | PG9 bind confirm 17 | PGV04 counter 25 | Rev-erbA confirm inactive
CCc1cc2cc(C)ccc2nc1SCC(=O)Nc1cc(C)on1	NR1D1 modulator 17, PG9 Ab binder 14 | PG9 bind confirm 11 | PGV04 counter 31 | Rev-erbA confirm 26
COc1ccc2oc(C(=O)Nc3nccs3)c(C)c2c1	NR1D1 modulator 35.6, PG9 Ab binder 12.2 | PG9 bind confirm 21.3 | PGV04 counter 46.2 | Rev-erbA confirm inactive
CCc1ccccc1N(CC)C(=O)c1cn(C)c(=O)c2cc(OC)c(OC)cc12	none
COc1ccc2c(c1)CCCC(Br)C2=O (configuration not stated)	none (no result: VLA-4 inh)
CCOC(=O)c1c(NC(=O)OC)sc2c1CCC2	none
COC(=O)[C@]12C[C@H](CC(=O)NCC34CC5CC(CC(C5)C3)C4)C(=O)N(CCc3ccc(OC)c(OC)c3)C1=C[C@H](C1CCCC1)O[C@@H]2C	none (no result: VLA-4 inh, Granule exo inh, ABCB6 inh MLPCN, PG9 Ab binder)
O=C(CCCn1c(=S)[nH]c2cc3c(cc2c1=O)OCO3)NCc1cccc(Cl)c1	NR1D1 modulator 48.4, PG9 Ab binder 17.4 | PG9 bind confirm 13.1 | PGV04 counter 22.6 | Rev-erbA confirm 29.9 | RORg DNA counter inactive
CCCNC(=O)c1ccc2c(=O)n3c(-c4ccc(C)cc4)csc3nc2c1	NR1D1 modulator 25.9, PG9 Ab binder 24.2 | PG9 bind confirm 36.6 | PGV04 counter 67.9 | Rev-erbA confirm 24.2
CC(=O)Nc1ccc(S(=O)(=O)NNC(=O)CCC(=O)Nc2cc(C)ccc2C)cc1	none
CCN(C(=O)COC(=O)c1cc(-c2ccccc2)nc2ccc(Br)cc12)C1CCS(=O)(=O)C1 (configuration not stated)	NR1D1 modulator 41.8, PG9 Ab binder 12.3 | PG9 bind confirm 23.1 | PGV04 counter 31.6 | Rev-erbA confirm 43.3
O=C1c2cccc3cccc(c23)C(=O)N1Cc1ccccc1	NR1D1 modulator 36, PG9 Ab binder 51 | PG9 bind confirm 60 | PGV04 counter 69 | Rev-erbA confirm inactive
O=S(=O)(c1ccc(C(F)(F)F)cc1)N1CCCc2nc(-c3ccc(F)cc3)ccc21	none (no result: VLA-4 inh, Granule exo inh, ABCB6 inh MLPCN)
COc1ccc(-n2c(SCC(=O)Nc3cc(C)on3)nc3c([nH]c4ccccc43)c2=O)cc1	NR1D1 modulator 83, PG9 Ab binder 57 | PG9 bind confirm 43 | PGV04 counter 50 | Rev-erbA confirm 67 | RORg DNA counter inactive

Screening results (PubChem BioAssay)
